The subject of one test is Staphylococcus aureus. To be noted: Concentration 20 uM; ASSAY_TEST Inhibition of Bacterial Growth; detection method Absorption (OD600); MEDIA CAMHB; plate type 384well; NBS; CORNING #3640; time 18 hr.
A further test has as its system Escherichia coli. To be noted: Concentration 20 uM; ASSAY_TEST Inhibition of Bacterial Growth; detection method Absorption (OD600); MEDIA CAMHB; plate type 384well; NBS; CORNING #3640; time 18 hr.

Potency and affinity values are given separately.

A word on the Inhibition: it is the relative decrease from the control value, in per cent. For the compound `Cc1nn(Cc2ccccc2)c(Cl)c1C(=O)NC1CCCCCC1`, the Inhibition worked out at 11.91% in the test with Staphylococcus aureus and 1.54% in the test on Escherichia coli.

Regarding `Nc1c2c(nc3sc4c(c13)CCCC4)CCCC2`, the values for the Inhibition in the test with Staphylococcus aureus and in the test with Escherichia coli were 6.99% and -4.01%, respectively.

`CO[C@@H]1CN(c2ccc(C#CC3(O)CN4CCC3CC4)c(Cc3ccccc3)n2)C[C@H]1O` (stereo not given in full): the Inhibition is given as -11.47% in the test on Staphylococcus aureus and -3.76% in the test on Escherichia coli.

Regarding `CC(=O)Oc1ccccc1C(=O)Nc1ncc([N+](=O)[O-])s1` [NITAZOXANIDE], the Inhibition was 50.75% in the test on Staphylococcus aureus and -2.79% with Escherichia coli.

For `CO[C@@H](C(=O)N1Cc2[nH]nc(NC(=O)c3ccc(N4CCN(C)CC4)cc3)c2C1)c1ccccc1` [DANUSERTIB], the Inhibition with Staphylococcus aureus is given as 12.13%; with Escherichia coli it was 1.94%.

As to `Cc1cc(C2=NOC(c3cc(Cl)c(F)c(Cl)c3)(C(F)(F)F)C2)ccc1C(=O)NCc1ccc2c(c1)C(C)(C)OB2O` (stereo not given), the Inhibition stood at 14.07% in the test on Staphylococcus aureus and 6.28% with Escherichia coli.

As for `Cc1nn(C)c(C)c1NS(=O)(=O)c1c(Cl)cc(-c2ccnc(N3CCNCC3)c2)cc1Cl`, the Inhibition was 12.75% with Staphylococcus aureus and 5.87% in the test with Escherichia coli.

On to `CC1(C)OB(O)c2ccc(C3=NOC(c4cc(Cl)c(F)c(Cl)c4)(C(F)(F)F)C3)cc21` (stereo not given), for which the Inhibition in the test with Staphylococcus aureus stood at 15.02%; with Escherichia coli, 11.05%.

For `Cc1cccc(C(=O)Nc2ccnc(N(C)C3CCN(CC(C)C)CC3)c2)c1`, the Inhibition stood at 17.27% in the test with Staphylococcus aureus and 7.9% in the test with Escherichia coli.

`CNCCC(Oc1ccc(C(F)(F)F)cc1)c1ccccc1` (stereo not given) [FLUOXETINE]: the Inhibition amounted to 7.53% in the test on Staphylococcus aureus and 3% with Escherichia coli.
